Assay results taken from the supplement of paper PMC9023506.
Counter-ions that a name gives are not always drawn.

Tested on: Danio rerio larvae (5 dpf)
Assay: habituation to 1-s acoustic pulses, difference vs DMSO (percentage points (treated minus DMSO)); higher = more of the behaviour than the DMSO vehicle control
Conditions: 10 µM; exposure time: 3 h pre-incubation + 3 h imaging
Description: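 5-dpf wild-type zebrafish larvae were imaged in 96-well plates. They were treated with 190 Tocris FDA-approved drugs at 10 µM (1 µl/ml DMSO) for 3 h before and 3 h during imaging at 28.5 °C, 48 larvae per drug. Automated image analysis gave % time moving and optomotor responses. Values are drug group mean minus DMSO vehicle mean (n=844), in percentage points, for 10 behaviours.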

Structure (SMILES)	habituation to 1-s acoustic pulses
CN1C[C@H](C(=O)N[C@]2(C)O[C@@]3(O)[C@@H]4CCCN4C(=O)[C@H](Cc4ccccc4)N3C2=O)C[C@@H]2c3cccc4[nH]cc(c34)C[C@H]21 [Dihydroergotamine mesylate]	1.85
CC(O)(CS(=O)(=O)c1ccc(F)cc1)C(=O)Nc1ccc(C#N)c(C(F)(F)F)c1 (configuration not stated) [Bicalutamide]	-5.47
COc1cc2c(cc1OC)C1CC(=O)C(CC(C)C)CN1CC2 (configuration not stated) [Tetrabenazine]	1.65
N[C@@H]1C[C@H]1c1ccccc1 [Tranylcypromine hydrochloride]	-0.45
CC[C@@H](C(N)=O)N1CCCC1=O [Levetiracetam]	-2.74
C=CCN1C[C@H](C(=O)N(CCCN(C)C)C(=O)NCC)C[C@@H]2c3cccc4[nH]cc(c34)C[C@H]21 [Cabergoline]	3.78
COc1ccc(C(CN(C)C)C2(O)CCCCC2)cc1 (configuration not stated) [Venlafaxine hydrochloride]	-6.08
O=c1[nH]c2ccccc2n1C1CCN(CCCC(c2ccc(F)cc2)c2ccc(F)cc2)CC1 [Pimozide]	-6.41
Cc1cccc([C@H](C)c2c[nH]cn2)c1C [Dexmedetomidine hydrochloride]	-9.7
CCN(C)C(=O)Oc1cccc([C@H](C)N(C)C)c1 [Rivastigmine tartrate]	-1.77
CC(C)C[C@H]1C(=O)N2CCC[C@H]2[C@]2(O)O[C@](NC(=O)[C@@H]3C=C4c5cccc6[nH]c(Br)c(c56)C[C@H]4N(C)C3)(C(C)C)C(=O)N12 [Bromocriptine mesylate]	-3.22
C=C1C[C@@H]2[C@H](CC[C@]3(C)C(=O)CC[C@@H]23)[C@@]2(C)C=CC(=O)C=C12 [Exemestane]	-0.223
